Consider 27 compounds from PubChem BioAssay.

The source made the active and inactive calls.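 Rule for the calls: active = thallium flux through the channel raised or lowered by more than 3 SD from vehicle-only wells, actives on both sides; inactive = the rest.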

In the experiment the test system is R275C/beta1. As to the kind of experiment: BK channel mutant inhibitors and activators – cell-based, U2OS BacMam, thallium flux, beta subunits, selectivity assay, profiling panel (AID 1259406).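 Note: initial slope of Thallos dye fluorescence rise after thallium is added; log ratio against the mean of 0.3% DMSO vehicle wells on the same plate.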 The following applies: U2OS BacMam BK variants, at 30 µM.
Regarding `O=C1N=C(O)CN1N=Cc1ccc(-c2ccc([N+](=O)[O-])cc2)o1`, the log fold change Tl+ flux was 0.0553 (inactive).
Next, `CC(=O)O[C@@]12CO[C@@H]1C[C@H](O)[C@@]1(C)C(=O)[C@H](O)C3=C(C)[C@@H](OC(=O)[C@H](O)[C@@H](NC(=O)OC(C)(C)C)c4ccccc4)C[C@](O)([C@@H](OC(=O)c4ccccc4)[C@H]21)C3(C)C`: 0.104 (active).
Regarding `CC1c2cccc(O)c2C(O)=C2C(=O)[C@]3(O)C(O)=C(C(N)=O)C(=O)[C@@H](N(C)C)[C@@H]3C[C@@H]21` (some centres not stated), the log fold change Tl+ flux is -0.0442 (inactive).
With `CO[C@H]1C=CO[C@@]2(C)Oc3c(C)c(O)c4c(O)c(c(C=NN5CCN(C6CCCC6)CC5)c(O)c4c3C2=O)NC(=O)C(C)=CC=C[C@H](C)[C@H](O)[C@@H](C)[C@@H](O)[C@@H](C)[C@H](OC(C)=O)[C@@H]1C` the figure was 0.0996 (active).
Next, `C=CC1=C(C(=O)O)N2C(=O)[C@@H](NC(=O)C(=NO)c3csc(N)n3)[C@H]2SC1`: 0.0161 (inactive); `C[C@H]1O[C@@H](O[C@H]2[C@@H](O)C[C@H](O[C@H]3[C@@H](O)C[C@H](O[C@H]4CC[C@@]5(C)[C@H](CC[C@@H]6[C@@H]5C[C@@H](O)[C@]5(C)C(C7=CC(=O)OC7)CC[C@]65O)C4)O[C@@H]3C)O[C@@H]2C)C[C@H](O)[C@@H]1O` (some centres not stated): -0.0167 (inactive); `CON=C(C(=O)N[C@@H]1C(=O)N2C(C(=O)O)=C(COC(N)=O)CS[C@H]12)c1ccco1`: -0.0484 (inactive).
With `Cc1cc(=O)oc2cc(NC(=O)C3CCC(=O)N3)ccc12` (configuration not stated) the figure was 0.0432 (inactive); with `N[C@@H](C(=O)N[C@@H]1C(=O)N2C(C(=O)O)=C(CSc3cn[nH]n3)CS[C@H]12)c1ccc(O)cc1` (tested in a mixture with another compound), 0.00628 (inactive); with `CN1CCN2c3ncccc3Cc3ccccc3[C@@H]2C1`, 0.0202 (inactive).
`C=CC[C@@H]1C=C(C)C[C@H](C)C[C@H](OC)[C@H]2O[C@@](O)(C(=O)C(=O)N3CCCC[C@H]3C(=O)O[C@H](/C(C)=C/[C@@H]3CC[C@@H](O)[C@H](OC)C3)[C@H](C)[C@@H](O)CC1=O)[C@H](C)C[C@@H]2OC`: the log fold change Tl+ flux was 0.274 (active).
With `CO[C@H]1C=CO[C@@]2(C)Oc3c(C)c(O)c4c(O)c(c5c(c4c3C2=O)NC2(CCN(CC(C)C)CC2)N=5)=NC(=O)C(C)=CC=C[C@H](C)[C@H](O)[C@@H](C)[C@@H](O)[C@@H](C)[C@H](OC(C)=O)[C@@H]1C` the figure was 0.0366 (inactive); with `CN(C)S(=O)(=O)c1ccc2c(c1)/C(=C\CCN1CCNCC1)c1ccccc1S2`, 0.0522 (inactive); with `CCC(=O)NS(=O)(=O)c1ccc(-c2c(-c3ccccc3)noc2C)cc1`, -0.00911 (inactive).
Take `C[C@]12C=CC(=O)C=C1CC[C@@H]1[C@@H]2[C@@H](O)C[C@@]2(C)[C@H]1CC[C@]2(O)C(=O)COC(=O)CCC(=O)O`: the log fold change Tl+ flux is -0.0173 (inactive).
With `CN(C)CC/C=C1/c2ccccc2COc2ccccc21` the figure was 0.0624 (inactive); with `CC(=O)NCCCCCCNC(C)=O`, 0.0269 (inactive); with `CO[C@H]1C=CO[C@@]2(C)Oc3c(C)c(O)c4c(O)c(c5c(nc6cc(C)ccn65)c4c3C2=O)NC(=O)C(C)=CC=C[C@H](C)[C@H](O)[C@@H](C)[C@@H](O)[C@@H](C)[C@H](OC(C)=O)[C@@H]1C`, 0.0122 (inactive).
Next, `CO[C@H]1O[C@@H]2O[C@@]3(C)CC[C@H]4[C@H](C)CC[C@@H]([C@H]1C)[C@@]24OO3`: -0.0131 (inactive).
With `CC(C)CC(NC(=O)C(COC(C)(C)C)NC(=O)C(Cc1ccc(O)cc1)NC(=O)C(CO)NC(=O)C(Cc1c[nH]c2ccccc12)NC(=O)C(Cc1cnc[nH]1)NC(=O)C1CCC(=O)N1)C(=O)N[C@@H](CCCN=C(N)N)C(=O)N1CCCC1C(=O)NNC(N)=O` (some centres not stated) the figure was 0.00576 (inactive); with `COCCCCC(=NOCCN)c1ccc(C(F)(F)F)cc1`, 0.0249 (inactive); with `CCN(CC)CCOc1ccc(C(=C(Cl)c2ccccc2)c2ccccc2)cc1`, 0.0697 (inactive).
Turning to `CO[C@H]1/C=C/O[C@@]2(C)Oc3c(C)c(O)c4c(O)c(c(C=NN5CCN(C6CCCC6)CC5)c(O)c4c3C2=O)NC(=O)/C(C)=C\C=C\[C@H](C)[C@H](O)[C@@H](C)[C@@H](O)[C@@H](C)[C@H](OC(C)=O)[C@@H]1C`, the log fold change Tl+ flux is 0.161 (active).
With `O=C1CN(N=Cc2ccc([N+](=O)[O-])o2)C(=O)N1` the figure was -0.0666 (inactive); with `C=CC1=C(C(=O)O)N2C(=O)[C@@H](NC(=O)C(=NOCC(=O)O)c3csc(N)n3)[C@H]2SC1`, -0.021 (inactive).
Next, `COc1cc(N)c(Cl)cc1C(=O)N[C@@H]1CCN(CCCOc2ccc(F)cc2)C[C@@H]1OC`: -0.0487 (inactive); `COCC1=C(C(=O)OC(C)OC(=O)OC(C)C)N2C(=O)[C@@H](NC(=O)C(=NOC)c3csc(N)n3)[C@H]2SC1` (some centres not stated): -0.0216 (inactive).
